Sfp PPTase inh – qHTS Assay for Inhibitors of Bacillus subtilis Sfp phosphopantetheinyl transferase (PPTase). 4'-phosphopantetheinyl transferase ffp (Bacillus subtilis), Q9F4F7. Biochemical Sfp PPTase activity, qHTS. Potency, µM, inactives show largest response in the series, negative = inhibition, actives largely listed as inhibitors. actives 3.5% (n = 310,000). AID 1490, 2009;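 further: the enzyme is Sfp with the accession as filed and its product quenches rhodamine fluorescence; 0% = enzyme reaction without inhibitor and -100% = no enzyme wells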
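After 15 min at room temperature with compound, 15 nM Sfp received 5 uM rhodamine-CoA plus 12.5 uM BHQ-2-ybbR (50 mM Hepes pH 7.6, 10 mM MgCl2). Rate came from the fluorescence difference over 30 min, ex 525/em 598 nm.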
G9a block – qHTS Assay for Inhibitors of Histone Lysine Methyltransferase G9a; G9a H3K9 monomethylation, AlphaScreen, 2 h; AID 504332, 2011; actives 8.8% (n = 350,000); Potency, µM (series often up to 102 µM), for the others: top-dose activity, negative = inhibition, hits mostly inhibitors; Histone-lysine N-methyltransferase EHMT2 (Homo sapiens), Q96KQ7; further: on the % scale 0 is the no-effect control and ±100 the full control effect; nearly all actives have a fitted effect of over 75% in size
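Using a bead-based AlphaScreen, monomethylated H3K9 product from 2 h room-temperature reactions (G9a 20 nM, peptide 500 nM, SAM 20 uM) was detected with 0.5 ug/mL rabbit anti-H3K9me1 antibody.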
JMJD2A Tudor inh – qHTS Assay for Inhibitors of JMJD2A-Tudor Domain; Lysine-specific demethylase 4A (Homo sapiens), O75164; AlphaScreen JMJD2A-Tudor / H3K4me3 peptide binding; Potency, µM (doses to about 114 µM), without a hit: at the highest dose activity change, negative = inhibition, usual class: inhibitors; actives 4.4% (n = 390,000); AID 504339, 2011; further: on the % scale 0 is the no-effect control and ±100 the full control effect; nearly all actives have a fitted effect of over 50% in size
L3MBTL1 inh – qHTS Assay for the Inhibitors of L3MBTL1. Lethal(3)malignant brain tumor-like protein 1 (Homo sapiens), Q9Y468. AlphaScreen L3MBTL1–H3K9me1 peptide binding. Potency, µM (top dose mostly 57.1 µM), for the others: at the highest dose activity, negative = inhibition, actives largely listed as inhibitors. actives 0.66% (n = 230,000). AID 485360, 2010; further: on the % scale 0 is the no-effect control and ±100 the full control effect; nearly all actives have a fitted effect of over 60% in size
Target sequence (Q9Y468 whole entry, looked up): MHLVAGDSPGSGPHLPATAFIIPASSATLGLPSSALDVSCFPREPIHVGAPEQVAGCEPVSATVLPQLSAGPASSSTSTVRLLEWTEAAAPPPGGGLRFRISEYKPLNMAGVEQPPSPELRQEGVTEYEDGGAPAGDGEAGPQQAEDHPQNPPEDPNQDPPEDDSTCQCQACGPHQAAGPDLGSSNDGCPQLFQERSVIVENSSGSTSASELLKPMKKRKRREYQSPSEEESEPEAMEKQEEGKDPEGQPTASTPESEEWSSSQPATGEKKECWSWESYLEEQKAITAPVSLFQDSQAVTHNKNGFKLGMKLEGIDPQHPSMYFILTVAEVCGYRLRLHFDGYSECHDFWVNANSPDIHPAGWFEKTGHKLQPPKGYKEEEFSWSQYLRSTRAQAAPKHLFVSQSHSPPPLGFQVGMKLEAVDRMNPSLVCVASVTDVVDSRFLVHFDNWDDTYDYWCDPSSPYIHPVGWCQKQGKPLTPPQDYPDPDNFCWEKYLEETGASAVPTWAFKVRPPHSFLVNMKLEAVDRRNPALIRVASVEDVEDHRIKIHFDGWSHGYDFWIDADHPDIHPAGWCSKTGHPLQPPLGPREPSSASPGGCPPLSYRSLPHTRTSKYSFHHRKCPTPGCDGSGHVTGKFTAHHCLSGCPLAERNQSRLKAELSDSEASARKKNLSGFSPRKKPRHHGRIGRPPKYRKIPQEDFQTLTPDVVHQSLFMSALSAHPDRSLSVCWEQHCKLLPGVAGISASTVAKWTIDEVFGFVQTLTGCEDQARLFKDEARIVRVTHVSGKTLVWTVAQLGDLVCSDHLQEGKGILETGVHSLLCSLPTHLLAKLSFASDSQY
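L3MBTL1 (50 nM) pre-complexed 30 min with biotinylated H3(1-15)K9me1 peptide (75 nM), then compounds added for 30 min at room temperature; AlphaScreen streptavidin donor/nickel chelate acceptor beads (10 ug/mL final) read after 30 min dark incubation.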
HP1b chromo inh – HTS for Inhibitors of HP1-beta Chromodomain Interactions with Methylated Histone Tails; Chromobox protein homolog 1 (Homo sapiens), P83916; AlphaScreen HP1-beta / biotin-H3K9me3 peptide binding; Potency, µM (highest dose often 114 µM), for inactives: at the top dose activity change, negative = inhibition, actives largely listed as inhibitors; actives 0.56% (n = 390,000); AID 540317, 2011; further: nearly all actives have a fitted effect of over 70% in size
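AlphaScreen: HP1-beta (50 nM) preformed 30 min with biotin-H3(1-18)K9me3 peptide (50 nM) in PBS pH 7.4, 0.01% Tween-20. Compound added for 30 min at RT, then streptavidin donor/nickel chelate acceptor beads (10 ug/mL) for 30 min.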
BAZ2B inh – qHTS Assay for Inhibitors of BAZ2B; AlphaScreen BAZ2B-H3K14Ac peptide displacement; Bromodomain adjacent to zinc finger domain protein 2B (Homo sapiens), Q9UIF8; Potency, µM (doses to about 114 µM), inactives show at the highest dose activity change, negative = inhibition, hits mostly inhibitors; actives 4.4% (n = 360,000); AID 504333, 2011; further: on the % scale 0 is the no-effect control and ±100 the full control effect; nearly all actives have a fitted effect of over 60% in size
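Protein-peptide AlphaScreen: BAZ2B 50 nM, b-H3K14Ac 50 nM, 1x PBS pH 7.4 + 0.01% Tween-20. Preincubation 30 min RT; cpd 30 min RT (top 110 uM); beads 20 min RT, light-protected.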
* marks the source's active call; other numbers are inactive results; ? = inconclusive; nt = not tested or not shown; ! = a repeat was not active; [ ] = remark or other dose. A selection: hits, their analogues and other compounds. The true share with any hit is near 12%. The call rests on the fitted dose curve; in most records, active means well fitted curve in the direction sought with a large enough effect; inconclusive means small, poorly fitted or top-dose-only effect, or another doubt; inactive means no such curve, though single readings can be large; an effect the other way counts as inactive or inconclusive. Potency means the concentration at half of the fitted maximal effect.

SMILES	Sfp PPTase inh	G9a block	JMJD2A Tudor inh	L3MBTL1 inh	HP1b chromo inh	BAZ2B inh
CCc1nc2c(sc3nc4c(cc32)COC(C)(C)C4)c(=O)n1Cc1ccco1	3.5µM*	?	-27%	nt	-15%	?
Cc1ccccc1C(=O)NCC(=O)NNC(=S)NC(=O)c1ccccc1	-3%	1.1µM*	-6%[57.1 µM]	6%	22%	-4%
Oc1ccc(Cl)cc1C1C=C(c2ccc3c(c2)OCO3)NC(c2ccc(Cl)cc2)N1 (stereo unspecified)	nt	nt	-29%	nt	0%	nt
CC(=O)NC1C(=O)N(CCN2CCOCC2)c2ccc(F)cc21 (stereo unspecified)	71µM*	32µM*	22µM*	nt	-2%	10µM*
CC(C)CN(CCNC(=O)CCN1N=C(c2ccccc2)CCC1=O)CC(C)C	nt	-6%[59 µM]	0%	nt	-14%	7%
Cc1c(C(=O)NC2CCN(Cc3ccccc3)C2)oc2ccc(Br)cc12 (stereo unspecified)	-1%	35µM*	?	nt	2%	?
CCOC(=O)c1c(C)[nH]c(C)c1C(=O)COC(=O)CCOc1ccccc1OC	-5%	?	79µM*	-6%	-23%	-32%
CCOC(=O)c1c(-c2ccccc2)oc2ccc(N(C(C)=O)S(=O)(=O)c3ccc(CC)cc3)cc12	nt	6%[59 µM]	-1%	nt	18%	-12%
Cc1ccc(NC(=O)Cn2cc(C(F)(F)F)cc(Cl)c2=O)cc1S(=O)(=O)N1CCCCC1	nt	50µM*	-24%	0%	7%	4%
Cc1ccc(-n2nnnc2SCC(=O)N2Cc3ccccc3CC2C(=O)O)cc1 (stereo unspecified)	10%	45µM*	-9%	-8%	45%	-16%
COc1ccccc1CNC(=O)C(=O)NCC(c1ccc2c(c1)OCO2)N1CCOCC1 (stereo unspecified)	nt	7%[59 µM]	2%	nt	25%[57 µM]	5%
CN(C)c1cccc(NC2=CC(=[N+]3CCOCC3)CC(C)(C)C2)c1	-1%	11µM*	89µM*	nt	-7%	?
CCOC(=O)N1CCC(NC(=O)c2ccc3c(c2)N(Cc2ccc(F)cc2)C(=O)c2ccccc2S3(=O)=O)CC1	nt	-33%[59 µM]	-26%	nt	17%	-10%
O=[N+]([O-])c1c(NCCCO)cc(SCc2ccco2)c2nonc12	22µM*	8.9µM*	-28%	-3%	5%	?
CCc1ccc(Nc2n[n+](C)c(-c3ccc(C(=O)O)cc3)s2)cc1	11%	2%[12.7 µM]	nt	nt	nt	-8%
CN(C)CCCN(C(=O)COc1ccc(Cl)cc1)c1nc2cc3c(cc2s1)OCCO3	nt	50µM*	?	2%	-20%	-35%
CCOc1ccc(OCC)c(NC(=O)CN2CCN(c3cccc(C)c3)C(C)C2)c1 (stereo unspecified)	?	?	1.1µM*	-26%	25µM*	50µM*
N#C/C(=C/c1cn(-c2ccccc2)nc1-c1cccc(OCc2ccc(F)cc2)c1)C(=O)NCCCn1ccnc1	?	1%[59 µM]	16µM*	-27%	-21%	10µM*
CC(=O)c1ccc(NC(=O)C2CCN(S(=O)(=O)c3ccc4c(c3)CCCN4C(=O)C3CCC3)CC2)cc1	nt	18%[59 µM]	2%	nt	21%[57 µM]	0%
COc1ccc(CNc2ccc3cn[nH]c3c2)c(OC)c1OC	1%	8.9µM*	?	nt	-4%	?
COc1ccc(OC)c(C2C(C#N)=C(N)Oc3c2c(C)nn3-c2cccc(Cl)c2)c1 (stereo unspecified)	-2%	40µM*	50µM*	-14%	-38%	40µM*
Cn1c(=O)c2nc3ccccc3nc2n(C)c1=O	-14%	?	-14%	10%	27%	?
CCCS(=O)(=O)Nc1ccc(Nc2c3ccccc3nc3ccccc23)c(OC)c1	nt	nt	40µM*	nt	?	nt
COc1ccc(-c2cc(C(F)(F)F)nc(SCC(=O)NC(C)c3ccccc3)n2)cc1 (stereo unspecified)	nt	0%[59 µM]	-11%	nt	15%	-1%
Cc1ccc(NC(=O)Cn2c(=O)n(Cc3ccccc3)c(=O)c3c2c2cc(C)ccc2n3C)cc1	nt	6%[59 µM]	-4%	nt	38%	7%
SMILES	Sfp PPTase inh	G9a block	JMJD2A Tudor inh	L3MBTL1 inh	HP1b chromo inh	BAZ2B inh
O=c1c2nccnc2[nH]c(=S)n1Cc1ccccc1	-21%	40µM*	-1%	nt	67%	nt
[O-]c1n[n+](-c2ccc(Cl)cc2)cc2ccccc12	12%	35µM*	14µM*	1%	4%	-10%
COc1cccc(/C=N/n2c(SC)nnc2-c2ccccc2)c1O	-25%	8.9µM*	-31%	-1%	24%	?
CCc1cccc(CC)c1-n1nnc2c(sc3nc(C)cc(C)c32)c1=O	nt	7%[59 µM]	-31%	nt	10%	-1%
O=C(NCC1CCN(c2ccc(S(=O)(=O)N3CCOCC3)cc2)CC1)Nc1ccccc1	8%	18%	1%	nt	20%	-3%
Nc1ccc2c(c1)Cc1cc(N)c(Br)cc1-2	nt	nt	50µM*	nt	?	nt
CCOc1ccc2nc(NC(=O)CS(=O)(=O)c3ccc(Cl)cc3)sc2c1	nt	-27%[59 µM]	-31%	nt	26%	-14%
C=CCN1c2ccccc2[C@]23C[C@@H](C(=O)OC)N(S(=O)(=O)c4cccs4)C2=NC(C(=O)OC)=C(C(=O)OC)[C@H]13	4%	nt	nt	nt	nt	nt
O=C(Oc1ccccc1F)c1nc(SCc2ccc(F)cc2)ncc1Cl	nt	23%[59 µM]	9%	nt	45%	20%
CCOC(=O)c1ccc(N2Cc3ccccc3C2=NC(=O)c2ccncc2)cc1	6%	?	-2%	nt	46%	-1%
COc1ccc(-n2c(=S)[nH]c3ccccc32)cc1	45µM*	3.5µM*	40µM*	nt	3%	?
O=C(c1ccc([N+](=O)[O-])o1)N1CCN(c2nc3c(Cl)cccc3s2)CC1	nt	35µM*	?	-22%	-17%	?
COc1ccccc1C(=O)NC(=S)Nc1ccc(Cc2ccncc2)cc1	?	32µM*	-27%	nt	14%	?
COc1ccccc1NC(=O)CSc1nc2c(oc3ccccc32)c(=O)n1-c1ccc(C)cc1	nt	-36%[59 µM]	-8%	nt	14%	-13%
CCN(C(=O)CSc1nc2n[nH]c(C)c2c(=N)n1-c1cccc(OC)c1)c1cccc(C)c1	nt	-32%[59 µM]	?	nt	29%	?
CN(Cc1ccccc1)Cc1c(O)ccc2ccccc12	-17%	8.9µM*	4µM*	1%	?	79µM*
O=C(O)CN1C(=O)/C(=C\c2cc(Br)ccc2OCc2ccc([N+](=O)[O-])cc2)SC1=S	?	20µM*	56µM*	nt	-38%	45µM*
COC(=O)c1sccc1S(=O)(=O)N(CC(=O)NCc1ccc(C)cc1)c1ccc(C)c(C)c1	nt	14%[59 µM]	-25%	nt	-15%	-1%
Cc1cc(C)cc(-c2cc3c(c(-c4c(O)c(-c5cc(C)cc(C)c5)cc5c4CCCC5)c2O)CCCC3)c1	-15%	nt	nt	nt	nt	nt

Compound activity as filed in PubChem BioAssay.
